The panel holds about 83,000 compounds, 20% with a hit somewhere; the sample as a whole holds those more often.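 48-hour exposure, single concentration, 96-well plates; percent growth endpoint where 0 means no net growth. Active: below 10.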 A number with no mark means an inactive call. The source made the active and inactive calls.

Test systems include HCT-15 colon; HT29 colon; SNB-75 CNS; SNB-19 CNS; U251 CNS; PC-3 prostate; SK-MEL-5 melanoma; UACC-62 melanoma; LOX IMVI melanoma; SK-MEL-28 melanoma; SK-MEL-2 melanoma; EKVX NSCLC; SN12C renal; UO-31 renal; TK-10 renal; ACHN renal; CAKI-1 renal; A498 renal; CCRF-CEM leukemia; MOLT-4 leukemia.
Holding throughout (test): NCI-60 one-dose screen, 48 h (100 = growth as untreated, 0 = no growth, -100 = all killed)
Holding throughout (conditions): 10 µM unless noted

As to `CC1(C)C=Cc2cc(/C(N)=N/C(N)=N/c3nc4ccccc4s3)ccc2O1`, the growth in the experiment on HCT-15 colon is 57.7%; with HT29 colon it was 95.1%; in the experiment with SNB-75 CNS, 101%; in the experiment on SNB-19 CNS, 96.6%; with U251 CNS, 89.8%; with PC-3 prostate, 34.7%. Moreover, the growth in the experiment on SK-MEL-5 melanoma is 87.9%; in the experiment with UACC-62 melanoma, 96.7%; in the experiment on LOX IMVI melanoma, -56.3% (active); in the experiment on SK-MEL-28 melanoma, 108%; with SK-MEL-2 melanoma it was 110%; with EKVX NSCLC, 30.7%. Moreover, the growth with SN12C renal is 52.4%; in the experiment on UO-31 renal, 64.9%; in the experiment on TK-10 renal, 113%; with ACHN renal it was 88.7%; in the experiment with CAKI-1 renal, 65.3%; in the experiment on A498 renal, 114%. Further, the growth was 46.3% in the experiment on CCRF-CEM leukemia and 61.8% in the experiment with MOLT-4 leukemia.
On to `O=S(=O)(Oc1ccc(-c2cn3ccsc3n2)cc1)c1cccc(C(F)(F)F)c1`, for which the growth in the experiment on HCT-15 colon was 96.8%; in the experiment on HT29 colon, 107%; in the experiment with SNB-75 CNS, 102%; in the experiment with SNB-19 CNS, 96.4%; with U251 CNS it was 100%; in the experiment on PC-3 prostate it was 97.9%. The growth was 98.3% in the experiment with SK-MEL-5 melanoma; 81.3% in the experiment with UACC-62 melanoma; 112% in the experiment on LOX IMVI melanoma; 99.6% in the experiment with SK-MEL-28 melanoma; 101% in the experiment on SK-MEL-2 melanoma; 94.3% in the experiment on EKVX NSCLC. Also, the growth is 104% in the experiment with SN12C renal; 93.1% with UO-31 renal; 98.7% in the experiment on TK-10 renal; 98.4% in the experiment on ACHN renal; 89.9% in the experiment with CAKI-1 renal; 86.8% with A498 renal. The values for the growth in the experiment with CCRF-CEM leukemia and in the experiment with MOLT-4 leukemia were 100% and 97.6%, respectively.
For `C#CCN(C)CCCOc1ccc(NC(=O)CCCCCCCCC(=O)NO)cc1Cl`, the growth in the experiment on HCT-15 colon is 75%; in the experiment on HT29 colon it was 67.8%; in the experiment with SNB-75 CNS, 63.4%; in the experiment on SNB-19 CNS, 77.3%; in the experiment on U251 CNS it was 64.3%; in the experiment on PC-3 prostate it was 73.9%. Besides, the growth in the experiment on SK-MEL-5 melanoma is 54.9%; with UACC-62 melanoma, 40.6%; with LOX IMVI melanoma, 4.6% (active); with SK-MEL-28 melanoma, 77%; with SK-MEL-2 melanoma it was 96.7%; in the experiment with EKVX NSCLC, 68.8%. Further, the growth is 95.9% with SN12C renal; 51.7% in the experiment with UO-31 renal; 63.1% in the experiment with TK-10 renal; 80.4% in the experiment with ACHN renal; 78.6% in the experiment with CAKI-1 renal; 81.1% in the experiment with A498 renal. The figures for the growth in the experiment with CCRF-CEM leukemia and with MOLT-4 leukemia were 30.5% and 43.2%, respectively.
Take `Cn1cc(-c2nc(N)nnc2-c2c[nH]c3ccc(Br)cc23)c2cc(F)ccc21`: the growth in the experiment with HCT-15 colon is 77.2%; in the experiment with HT29 colon it was 104%; with SNB-75 CNS, 79.9%; in the experiment with SNB-19 CNS, 88%; in the experiment on U251 CNS, 97.8%; with PC-3 prostate, 87.2%. For the same compound, the growth in the experiment with SK-MEL-5 melanoma is 91.5%; with UACC-62 melanoma, 91.7%; with LOX IMVI melanoma, 92.3%; with SK-MEL-28 melanoma, 101%; with SK-MEL-2 melanoma, 113%; in the experiment on EKVX NSCLC, 78.5%. For the same compound, the growth in the experiment on SN12C renal is 102%; in the experiment on UO-31 renal, 58.8%; in the experiment on TK-10 renal, 131%; with ACHN renal it was 78.5%; with CAKI-1 renal it was 67.8%; with A498 renal, 98.9%. Also, the growth in the experiment with CCRF-CEM leukemia was 83.2%; in the experiment on MOLT-4 leukemia it was 69.4%.
Turning to `Cn1cc(-c2nnc(N)nc2-c2c[nH]c3ccc(Br)cc23)c2cc(Br)ccc21`, the growth with HCT-15 colon was 91.3%; with HT29 colon, 97.1%; in the experiment with SNB-75 CNS, 82.3%; in the experiment with SNB-19 CNS, 98.7%; in the experiment on U251 CNS it was 99.7%; in the experiment on PC-3 prostate it was 102%. Further, the growth with SK-MEL-5 melanoma is 101%; in the experiment on UACC-62 melanoma, 97.7%; in the experiment on LOX IMVI melanoma, 101%; with SK-MEL-28 melanoma, 101%; in the experiment with SK-MEL-2 melanoma, 110%; in the experiment on EKVX NSCLC, 103%. The growth was 110% in the experiment on SN12C renal; 84.2% in the experiment with UO-31 renal; 78.7% in the experiment on TK-10 renal; 94.7% in the experiment with ACHN renal; 85.9% in the experiment with CAKI-1 renal; 93.6% with A498 renal. In addition, the growth with CCRF-CEM leukemia is 108%; with MOLT-4 leukemia it was 107%.
For `Cc1ccc(Nc2nc(SC(C)C)nc(-c3ccccc3)c2C#N)cc1`, the growth is 95.1% in the experiment with HCT-15 colon; 101% in the experiment with HT29 colon; 91.1% in the experiment on SNB-75 CNS; 97.1% in the experiment with SNB-19 CNS; 103% in the experiment with U251 CNS; 99.9% in the experiment on PC-3 prostate. The growth in the experiment with SK-MEL-5 melanoma was 83.5%; in the experiment on UACC-62 melanoma it was 95.5%; in the experiment with LOX IMVI melanoma, 96.4%; in the experiment on SK-MEL-28 melanoma it was 96.8%; in the experiment on SK-MEL-2 melanoma it was 112%; in the experiment on EKVX NSCLC, 81.7%. Besides, the growth in the experiment on SN12C renal is 95.8%; in the experiment with UO-31 renal, 88.4%; with TK-10 renal, 82.1%; with ACHN renal, 88.4%; in the experiment on CAKI-1 renal it was 75.8%; with A498 renal, 62.3%. Besides, the growth in the experiment on CCRF-CEM leukemia was 81.7%; in the experiment with MOLT-4 leukemia, 100%.
For `CN1CCN(Cc2ccc(NC(=O)c3cncc(C#Cc4cnc5ccc(OCCCS(C)(=O)=O)nn45)c3)cc2C(F)(F)F)CC1`, the growth is 3.14% (active) in the experiment with HCT-15 colon; -10.8% (active) in the experiment on HT29 colon; -91.7% (active) in the experiment on SNB-75 CNS; 1.67% (active) with SNB-19 CNS; -4.26% (active) with U251 CNS; 1.61% (active) with PC-3 prostate. The growth is -57% (active) with SK-MEL-5 melanoma; -57.3% (active) in the experiment with UACC-62 melanoma; -82.6% (active) in the experiment on LOX IMVI melanoma; -21.8% (active) with SK-MEL-28 melanoma; -82% (active) in the experiment with SK-MEL-2 melanoma; -10.7% (active) with EKVX NSCLC. The growth was -15.8% (active) with SN12C renal; -12.9% (active) with UO-31 renal; -6.6% (active) in the experiment on TK-10 renal; -16.1% (active) in the experiment on ACHN renal; -14% (active) in the experiment with CAKI-1 renal; -90.9% (active) in the experiment with A498 renal. The growth in the experiment with CCRF-CEM leukemia was 6.43% (active); in the experiment on MOLT-4 leukemia, 2.88% (active).
As for `CC1=C(C)C(=O)C(Nc2cccc(C(=O)OC(C)(C)C)c2)=C(Cl)C1=O`, the growth was 80.2% with HCT-15 colon; 98.2% in the experiment with HT29 colon; 58.4% with SNB-75 CNS; 91.5% with SNB-19 CNS; 88.5% with U251 CNS; 76.9% in the experiment on PC-3 prostate. For the same compound, the growth in the experiment on SK-MEL-5 melanoma was 98.1%; in the experiment with UACC-62 melanoma, 93.4%; in the experiment on LOX IMVI melanoma, 62.6%; in the experiment with SK-MEL-28 melanoma, 104%; in the experiment on SK-MEL-2 melanoma it was 95.8%; in the experiment with EKVX NSCLC, 90.2%. Besides, the growth in the experiment with SN12C renal was 84.1%; with UO-31 renal it was 86.5%; in the experiment on TK-10 renal, 116%; in the experiment on ACHN renal, 79.6%; with CAKI-1 renal, 76.1%; in the experiment on A498 renal, 59.8%. Besides, the results for the growth with CCRF-CEM leukemia and with MOLT-4 leukemia were 21.9% and 45.3%, respectively.

The record behind these values is PubChem BioAssay (NCI).
